Source: PubChem BioAssay AID1578 (Sanford-Burnham Center for Chemical Genomics, 2009)
Screen size: about 290,000 compounds; about 3,000 (1%) were called active. No stated cut-off is given here; in the data, active means inhibition mostly above about 36% (no sharp cut-off); inactive means mostly below about 34%. Only a selection was taken, and actives are over-represented in it overall.

Assay: inhibition of NOD1-driven NF-kB reporter – cell-based, luminescence, uHTS, primary screen (AID 1578);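 further: HEK-293T reporter cells stimulated with the NOD1 agonist gamma-tri-DAP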
Settings: NOD1-driven NF-kB luciferase reporter cells, at 4 µM, hits give high values

SMILES | inhibition
Cc1ccc2c(c1)C(c1ccc(F)cc1)N(C(=O)c1ccc(S(=O)(=O)N(C)C)cc1)CC(=O)N2 (centres undefined) | 3.7% (inactive)
Cc1nc(-c2ccc(NC(=O)c3ccco3)cc2)cs1 | 54.6% (active)
COc1ccc(C(=O)NC2CC(C)(C)Cc3c2cnn3-c2ccccc2)cc1OC (centres undefined) | 0.2% (inactive)
O=C(CSc1nnc(C2COc3ccccc3O2)o1)N1CCN(c2ccccc2)CC1 (centres undefined) | -24.7% (inactive)
COc1ccc(N(Cc2ccccc2)N=O)cc1 | -31.8% (inactive)
COCCCNC(=S)N1CCN(S(C)(=O)=O)CC1 | -18.9% (inactive)
O=C(CN1CC[n+]2c(-c3ccccc3)csc21)c1ccc(Br)cc1 | -9.1% (inactive)
Cc1noc(NC(=O)c2ccc(Cl)c(Cl)c2)c1Cl | 67.6% (active)
CC1(c2cc([N+](=O)[O-])cc([N+](=O)[O-])c2)CC(C)(C)N(C(=O)c2ccccc2)c2ccccc21 (centres undefined) | 4.5% (inactive)
COCCn1c(C)cc(C2=NNC(=Nc3ccc(OC)cc3)SC2)c1C | -3.2% (inactive)
CCCOc1ccc(C(=O)CCN2CCCCC2)cc1 | 35.7% (inactive)
CN=c1scc(-c2ccccc2F)n1/N=C/c1ccc(O)c(O)c1O | -44.9% (inactive)
CNC(=O)c1c(NC(=O)c2cccc(N3C(=O)CCC3=O)c2)sc2c1CCC2 | 5.2% (inactive)
O=C(NCc1nc(-c2ccc(C(F)(F)F)cc2)no1)Nc1ccc(OC(F)(F)F)cc1 | 5.1% (inactive)
CCOc1cc(C2C(C(=O)OC)=CN(Cc3ccc(Cl)cc3)C=C2C(=O)OC)ccc1O | -1.2% (inactive)
CCNC(=S)Nc1ccc(N(c2ccccc2)C(C)C)cc1 | -9.8% (inactive)
COC(=O)C1C2C=CC3(CN(c4cccc(C)c4)C(=O)C13)O2 (centres undefined) | -25.9% (inactive)
COC(=O)c1oc2ccccc2c1-n1cccc1 | -6% (inactive)
Cc1cc2ccccn2c1C(=O)c1ccc(C#N)cc1 | 2% (inactive)
N#C/C(=C\c1ccc(F)c(Cl)c1)S(=O)(=O)c1ccccn1 | 0.3% (inactive)
O=C(O)c1cc(=O)n(Cc2ccccc2)c(=O)[nH]1 | -11.6% (inactive)
COc1ccc(C(=O)NCc2nnc(SCC(=O)N3CCCCC3)o2)cc1 | -32.2% (inactive)

SMILES | inhibition
COc1cc2ccccc2cc1C(=O)Nc1ccc2oc(=O)ccc2c1 | 46.4% (inactive)
Cc1cccc(C)c1OCCN1C(=O)NC(C)(c2ccccc2)C1=O (centres undefined) | -8.3% (inactive)
CC(=O)Oc1ccc(N2C(=O)C3C4C=CC(CO)(O4)C3C2=O)cc1 (centres undefined) | -9.3% (inactive)
Cc1[nH]n2c(=O)cc(C(C)C)nc2c1-c1ccccc1 | -8.4% (inactive)
Cc1cc(-c2n[nH]c(=S)n2-c2ccc(C)c(C)c2)no1 | 84% (active)
COc1ccc(-c2ccc(/C=C3\C(=O)N(c4ccccc4)N=C3c3ccccc3)o2)c([N+](=O)[O-])c1 | 10.5% (inactive)
COC(=O)c1ccc(CSc2n[nH]c(-c3ccccc3)n2)o1 | -16.9% (inactive)
CCOc1ncccc1C(=O)Nc1nnc(C)s1 | -28.7% (inactive)
Cc1ccc(NC(=O)CN(C)CC(=O)Nc2c(C)cccc2C)c(Br)c1 | -5.8% (inactive)
COc1ccc(CCNC(=O)c2ccc3c(c2)N(Cc2ccc(F)cc2)CCS3)cc1OC | -34.1% (inactive)
O=S(=O)(NC1CCCC1)c1cccc(-c2nnc(-c3ccccc3)o2)c1 | -5.3% (inactive)
COCC(=O)N1CCC(n2nnc3cc(C(F)(F)F)ccc32)CC1 | -11.5% (inactive)
Cc1cc2nc(-c3ccc(SCC(=O)NC(C)C)nc3)[nH]c2cc1C | 23.9% (inactive)
Cc1ccc(C(=O)COC(=O)c2cc(Cl)nc3ccccc23)cc1C | -37.6% (inactive)
CC1Cc2cc(S(=O)(=O)N3CCC(C(N)=O)CC3)ccc2N1C(=O)C1CC1 (centres undefined) | -42.9% (inactive)
Cc1cccc(Nc2nc(NCC3CCCO3)nc(N)c2[N+](=O)[O-])c1 (centres undefined) | -27.5% (inactive)
CN(C(=O)COc1ccccc1)c1nnc(C23CC4CC(CC(C4)C2)C3)s1 | 104% (active)
Cc1cc(C(=O)CSc2nnnn2-c2ccccc2)c(C)n1CCc1ccccc1 | -52.2% (inactive)
Nc1cccc2c1C(=O)N(C(=O)/C=C/c1cccc(Br)c1)C2=O | 3.9% (inactive)
COc1cc(NC(=O)CN2CCCCC2)c(C)cc1[N+](=O)[O-] | -16.1% (inactive)
CCC(C(=O)NC1CC(C)(C)NC(C)(C)C1)c1ccccc1 (centres undefined) | -18.7% (inactive)
COc1ccccc1C(=O)NNC(=O)C1CCCO1 (centres undefined) | -10.6% (inactive)

SMILES | inhibition
CCOC(=O)c1ccccc1NC(=O)c1cn(-c2ccc(C)c(C)c2)c(=O)c2ccccc12 | 48% (inactive)
Clc1ccc2nnnc(-c3ccccc3)c2c1 | 63.1% (active)
O=C(CCn1nc(-c2ccccc2)ccc1=O)N1CCN(c2ccccn2)CC1 | -14.7% (inactive)
CCCCc1nc(NCCO)c(C#N)c2c1CCCC2 | -8.5% (inactive)
Cc1cc(C)n(C(=O)c2ccc(C)c(Br)c2)n1 | -2.6% (inactive)
Fc1ccc2[nH]c3c(N4CCN(Cc5ccc6c(c5)OCO6)CC4)ncnc3c2c1 | 58.2% (active)
O=C(NC(=S)NCc1ccccc1)C1CCCCC1 | 11.8% (inactive)
NS(=O)(=O)c1cc(C(=O)N2CCNC(=O)C2)ccc1Cl | 70.4% (active)
Cc1ccc(-c2noc(CCC(=O)NCc3ccco3)n2)cc1 | -0.8% (inactive)
COc1cccc(C(C)NC(=S)NCc2ccc(F)cc2)c1 (centres undefined) | 20.3% (inactive)
COc1cccc(NC(=O)c2ccccc2N2C(=O)C3C4C=CC(C5CC45)C3C2=O)c1 (centres undefined) | -54.1% (inactive)
COc1ccc([C@@H]2[C@@H]3C(=O)N(C(C)(C)C)C(=O)[C@@H]3[C@]3(Cc4ccc(Cl)cc4)C(=O)N(c4cccc(C)c4)C(=O)N23)cc1 | 13.2% (inactive)
Cc1ccc(C(=O)O/N=C(\N)c2ccccn2)cc1 | 11.3% (inactive)
COc1cccc(NC(C)C(=O)N2CC(C)OC(C)C2)c1 (centres undefined) | -26.3% (inactive)
C=C(C)COc1ccc(-c2[nH]ncc2-c2ccc(Br)cc2)c(O)c1 | -22.6% (inactive)
O=C(C#Cc1ccccc1)c1cccc([N+](=O)[O-])c1 | 79.8% (active)
C#CC(=O)N(c1ccc(OC)cc1OC)C(C(=O)NC1CCCC1)c1cccs1 (centres undefined) | 74.7% (active)
N#CCC(=O)NNC(=S)Nc1ccccc1C(F)(F)F | 42.8% (active)
COc1ccc(/C=N/NC(=O)CCOc2ccccc2C)cc1OC | 62.5% (active)
O=C(N/N=C/c1cccc(F)c1)c1ccc(Cl)cc1 | -50.5% (inactive)
